This is a sample that favours compounds with a hit; in the whole collection about 10% have one here.
PLK1 PBD block = qHTS for Inhibitors of PLK1-PDB (polo-like kinase 1 - polo-box domain): Primary Screen. Serine/threonine-protein kinase PLK1 (Homo sapiens), P53350. Plk1 PBD binding of FITC phosphopeptide, fluorescence polarization. Potency, µM, for inactives: max response, negative = inhibition, most hits filed as inhibitors. 360,000 tested, 2.8% active. AID 720504, 2013; also: potency is read from the fitted curve at half-maximal effect; series mostly up to about 57 µM; nearly all actives have a fitted effect of over 65% in size
Sfp PPTase inh = qHTS Assay for Inhibitors of Bacillus subtilis Sfp phosphopantetheinyl transferase (PPTase); Biochemical Sfp PPTase activity, qHTS; 310,000 tested, 3.5% active; Potency, µM, for the others: largest response in the series, negative = inhibition, usual class: inhibitors; AID 1490, 2009; 4'-phosphopantetheinyl transferase ffp (Bacillus subtilis), Q9F4F7;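 also: the enzyme is Sfp with the accession as filed and its product quenches rhodamine fluorescence; potency is read from the fitted curve at half-maximal effect; 0% = enzyme reaction without inhibitor and -100% = no enzyme wells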
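Fluorescence-quenching assay: 15 nM Sfp-PPTase preincubated 15 min at room temperature with compound, then 5 uM rhodamine-CoA and 12.5 uM BHQ-2-labelled YbbR peptide added. Fluorescence (ex 525/em 598 nm) read at start and after 30 min; difference gives rate.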
VDR inhibitor = Inhibitors of the vitamin D receptor (VDR): qHTS; Potency, µM, without a hit: max response, negative = inhibition, usual class: inhibitors; AID 504847, 2011; Vitamin D3 receptor (Homo sapiens), P11473; 400,000 tested, 0.93% active; VDR-SRC2-3 peptide fluorescence polarization, 2 h; also: potency is read from the fitted curve at half-maximal effect
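VDR–SRC2-3 interaction, FP format. Cmpds 23 nl via pintool, brief spin, 2 h ambient incubation.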
G9a block = qHTS Assay for Inhibitors of Histone Lysine Methyltransferase G9a. AID 504332, 2011. Potency, µM (titrated, usually from 102 µM), for inactives: top-dose activity, negative = inhibition, actives largely listed as inhibitors. 350,000 tested, 8.8% active. G9a H3K9 monomethylation, AlphaScreen, 2 h. Histone-lysine N-methyltransferase EHMT2 (Homo sapiens), Q96KQ7; also: potency is read from the fitted curve at half-maximal effect; nearly all actives have a fitted effect of over 75% in size
Target sequence (Q96KQ7 913-1193 limits assumed): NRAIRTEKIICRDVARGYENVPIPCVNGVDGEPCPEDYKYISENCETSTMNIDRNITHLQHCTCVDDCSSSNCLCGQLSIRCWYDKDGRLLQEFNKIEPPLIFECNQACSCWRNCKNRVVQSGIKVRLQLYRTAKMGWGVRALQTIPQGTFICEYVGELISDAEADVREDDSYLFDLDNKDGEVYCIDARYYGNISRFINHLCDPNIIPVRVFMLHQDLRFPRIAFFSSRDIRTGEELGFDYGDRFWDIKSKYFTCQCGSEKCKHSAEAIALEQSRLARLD
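Enzyme 20 nM + cpd, 15 min RT; add b-H3K9 pep 500 nM / SAM 20 uM; 2 h RT; anti-H3K9me1 Ab 0.5 ug/mL + SA donor / anti-rabbit acceptor beads 20 ug/mL each, 10 min; AlphaScreen read.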
MmCpn inh = Inhibitors of TCP-1 ring complex (TRiC) of Methanococcus maripaludis (MmCpn): qHTS | purified Mm-Cpn ATPase, ADP Transcreener TR-FRET | Potency, µM (doses to about 76.9 µM), for inactives: at the highest dose activity, negative = inhibition, most hits filed as inhibitors | 330,000 tested, 0.031% active | AID 504842, 2011; also: potency is read from the fitted curve at half-maximal effect; nearly all actives have a fitted effect of over 80% in size
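Compound-treated chaperonin, 25 nM final, turns over 10 uM ATP at 37°C for 30 min following a 10 min preincubation; ADP generated competes with ADP-d2 for Eu-cryptate antibody, lowering FRET.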
CCT modulator = High-Throughput Screening for Modulators of Cytosolic Chaperonin Activity; purified chaperonin ATPase assay, HTRF ADP detection, 30 min; activity change, % (concentration not given with the values), hits read low; 360,000 tested, 0.3% active; in the data active = activity change below about -30%
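Nucleotide hydrolysis assay: TRiC at 20–40 nM final (set by batch activity) with 10 uM ATP, 30 min at 37 °C, in presence of 76 uM compound. Detection by competitive ADP HTRF, 30 min ambient.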
* marks the source's active call; other numbers are inactive results; ? = inconclusive; / = not tested or not shown; [ ] = remark or other dose. Unless noted, calls follow the shape of the dose curve; as a rule, active = well fitted curve in the direction sought with a large enough effect; inconclusive = small, poorly fitted or top-dose-only effect, or another doubt; inactive = no such curve, though single readings can be large; an effect the other way counts as inactive or inconclusive. Unless noted, % is scaled to controls: 0 for no effect and ±100 for the full control effect.

SMILES	PLK1 PBD block	Sfp PPTase inh	VDR inhibitor	G9a block	MmCpn inh	CCT modulator
CCOc1ccc(C(=O)NC(=S)Nc2cccnc2)cc1[N+](=O)[O-]	6µM*	-25%	?	?	-4%	0
CCn1c(-c2cc(-c3cc(OC)ccc3OC)nc3ccccc23)n[nH]c1=S	0%	1%	8%	3.5µM*	-3%	2
CCCCSCc1nc2ccccn2c1Br	-5%	-2%	2%	13µM*	-2%	1
Brc1ccc(CN2CCN(c3ccccn3)CC2)s1	-1%	-16%	1%	14µM*	-2%	1
CC(=O)N1N=C(c2ccc([N+](=O)[O-])cc2)CC1c1ccccc1Cl (stereo unspecified)	-15%	-5%	-21%	50µM*	-2%	-1
CC(=O)Nc1ccc(S(=O)(=O)N/N=C/c2ccc(C)o2)cc1	-23%	10%	-18%	45µM*	0%	-3
Cc1ccc(OCC(=O)Nc2cccc(OCc3cc(=O)n4cccc(C)c4n3)c2)cc1C	/	/	-16%	18%[59 µM]	/	/
CC(C)[C@@H](CC(=O)N[C@@H]1CCCC[C@H]1C(=O)N[C@H](CC(=O)N[C@@H](CCC(=O)O)CC(=O)O)Cc1ccccc1)NC(=O)C[C@H](Cc1ccccc1)NC(=O)[C@@H]1CCCC[C@H]1N	/	17%	-1%	/	/	/
Cc1nc(C(Cl)(Cl)Cl)nc2[nH]ccc(=O)c12	27µM*	16%	18µM*	-8%	0%	1
COCCN(C(=O)CSc1nnc(-c2ccc(C)c(C)c2)o1)c1c(N)n(CC(C)C)c(=O)[nH]c1=O	-1%	/	-10%	79µM*	-1%	1
CCn1c(SCC(=O)Nc2ccc3c(c2)OCO3)nc2c1c(=O)n(C)c(=O)n2C	-4%	18%	0%	12%[2.33 µM]	-3%	1
CC1=C(C(=O)Nc2ccccc2C(=O)N2CCN(c3ccccc3)CC2)SCCO1	-1%	/	/	/	/	-3
Cc1cccc(S(=O)(=O)c2cn(Cc3ccccc3)c3cc(N4CCCCC4C)c(F)cc3c2=O)c1 (stereo unspecified)	/	/	-2%	2%[59 µM]	/	/
COc1ccc(OC)c(C2=Nn3c(nnc3-c3ccccc3OC)SC2)c1	/	-8%	/	/	/	/
Cc1ccc(C(=O)OCC(=O)Nc2ncc(Cl)cc2Cl)cc1NC(=O)c1ccco1	-21%	0%	-23%	45µM*	-6%	-1
CCOc1cc(/C=N/NC(=O)c2ccc(-c3csc(Nc4ccc(C)cc4)n3)cc2)ccc1OCC(=O)O	?	?	11%	45µM*	1%	-2
CCCCNC(=O)c1ccccc1C(=O)NCCCC	5.3µM*	21%	?	6%[59 µM]	0%	-4
CCc1ccccc1OCCCCN1CCCC1	-5%	3%	5%	16µM*	3%	-4
CC(=O)N1CCCc2cc(S(=O)(=O)N(C)CC(=O)Nc3ccc(F)c(Cl)c3)ccc21	/	/	6%	15%[59 µM]	/	/
CC(=O)c1ccc(N2CCN(c3ccc(S(=O)(=O)NCCCN(C)C)cc3[N+](=O)[O-])CC2)cc1	0%	-13%	-11%	?	0%	0
O=C(/C=C/c1ccccc1)c1ccc(O[C@H]2OC(CO)C(O)C(O)C2O)cc1O (stereo partly specified)	/	-32%	16µM*	-45%[2.33 µM]	/	/
c1ccc(N2CCN(C3CC4CCC3C4)CC2)cc1 (stereo unspecified)	5%	-1%	16%	79µM*	-2%	0

Bioassay records as filed in PubChem.
